According to the supplement of paper PMC8728848:
This is one part of a sample in which the strongest signals are shown more often than they occur.

What was measured:
Test in all cases: glycan array binding signal (z-score within array); higher = stronger binding
Details in all cases: glycan notation: IUPAC condensed, linker removed
[1] = molecular target: Fuc(a1-2)Gal
Summary of the method: (§1)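 The binding signal is a Z-score computed within each array and averaged over linkers. Arrays of the same protein sequence at different concentrations or buffers were also averaged together. Data originate from 3228 arrays in the Consortium for Functional Glycomics database, kept only where the protein sequence was available.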

[2] = molecular target: Fuc(a1-2)Gal(b1-4)GlcNAc(b1-3)Gal(b1-4)GlcNAc
Summary of the method: as §1

[3] = molecular target: Fuc(a1-2)Gal(b1-4)GlcNAc(b1-3)[Fuc(a1-2)Gal(b1-4)GlcNAc(b1-6)]GalNAc
Summary of the method: as §1

[4] = molecular target: Fuc(a1-2)[Gal(a1-3)]Gal(b1-3)GlcNAc(b1-3)GalNAc
Summary of the method: as §1

[5] = molecular target: Fuc(a1-2)[Gal(a1-3)]Gal(b1-4)GlcNAc(b1-2)Man(a1-3)[Fuc(a1-2)[Gal(a1-3)]Gal(b1-4)GlcNAc(b1-2)Man(a1-6)]Man(b1-4)GlcNAc(b1-4)GlcNAc
Summary of the method: as §1

[6] = molecular target: Fuc(a1-2)[Gal(a1-4)]Gal(b1-4)GlcNAc
Summary of the method: as §1

[7] = molecular target: Fuc(a1-2)[GalNAc(a1-3)]Gal
Summary of the method: as §1

[8] = molecular target: Fuc(a1-2)[GalNAc(a1-3)]Gal(b1-3)GlcNAc(b1-3)GalNAc
Summary of the method: as §1

[9] = molecular target: Fuc(a1-2)[GalNAc(a1-3)]Gal(b1-4)GlcNAc(b1-3)Gal(b1-4)GlcNAc
Summary of the method: as §1

[10] = molecular target: Fuc(a1-2)[GalNAc(a1-3)]Gal(b1-4)GlcNAc(b1-3)GalNAc
Summary of the method: as §1

[11] = molecular target: Fuc(a1-3)GlcNAc
Summary of the method: as §1

[12] = molecular target: Fuc(a1-3)[Gal(b1-4)]GlcNAc(b1-2)Man
Summary of the method: as §1

[13] = molecular target: Gal(a1-3)Gal(b1-3)GlcNAc(b1-6)GalNAc
Summary of the method: as §1

[14] = molecular target: Gal(a1-3)Gal(b1-4)Glc
Summary of the method: as §1

[15] = molecular target: Gal(b1-3)Gal
Summary of the method: as §1

[16] = molecular target: Gal(b1-3)GalNAc(b1-3)Gal(a1-4)Gal(b1-4)Glc
Summary of the method: as §1

[17] = molecular target: Gal(b1-3)GlcNAc(b1-2)Man(a1-3)[Gal(b1-3)GlcNAc(b1-2)Man(a1-6)]Man(b1-4)GlcNAc(b1-4)GlcNAc
Summary of the method: as §1

[18] = molecular target: Gal(b1-3)GlcNAc(b1-3)Gal(b1-3)GlcNAc
Summary of the method: as §1

[19] = molecular target: Gal(b1-3)GlcNAc(b1-3)Gal(b1-4)GlcNAc(b1-2)[Gal(b1-3)GlcNAc(b1-3)Gal(b1-4)GlcNAc(b1-6)]Man(a1-6)[Gal(b1-3)GlcNAc(b1-3)Gal(b1-4)GlcNAc(b1-2)Man(a1-3)]Man(b1-4)GlcNAc(b1-4)[Fuc(a1-6)]GlcNAc
Summary of the method: as §1

[20] = molecular target: Gal(b1-4)GlcNAc(b1-2)Man(a1-3)[Gal(b1-4)GlcNAc(b1-2)Man(a1-6)]Man(b1-4)GlcNAc(b1-4)GlcNAc
Summary of the method: as §1

[21] = molecular target: Gal(b1-4)GlcNAc(b1-2)Man(a1-6)[Man(a1-3)]Man(b1-4)GlcNAc(b1-4)GlcNAc
Summary of the method: as §1

[22] = molecular target: Gal(b1-4)GlcNAc(b1-2)[Gal(b1-4)GlcNAc(b1-6)]Man(a1-6)[Gal(b1-4)GlcNAc(b1-2)Man(a1-3)]Man(b1-4)GlcNAc(b1-4)GlcNAc
Summary of the method: as §1

[23] = molecular target: Gal(b1-4)GlcNAc(b1-3)Gal(b1-4)GlcNAc(b1-2)[Gal(b1-4)GlcNAc(b1-3)Gal(b1-4)GlcNAc(b1-6)]Man(a1-6)[Gal(b1-4)GlcNAc(b1-3)Gal(b1-4)GlcNAc(b1-2)Man(a1-3)]Man(b1-4)GlcNAc(b1-4)GlcNAc
Summary of the method: as §1

[24] = molecular target: Gal(b1-4)GlcNAc(b1-3)Gal(b1-4)GlcNAc(b1-3)Gal(b1-4)GlcNAc
Summary of the method: as §1

[25] = molecular target: Gal(b1-4)GlcNAc(b1-3)Gal(b1-4)GlcNAc(b1-3)Gal(b1-4)GlcNAc(b1-2)Man(a1-3)[Gal(b1-4)GlcNAc(b1-3)Gal(b1-4)GlcNAc(b1-3)Gal(b1-4)GlcNAc(b1-2)Man(a1-6)]Man(b1-4)GlcNAc(b1-4)GlcNAc
Summary of the method: as §1

[26] = molecular target: Gal(b1-4)GlcNAc(b1-3)Gal(b1-4)GlcNAc(b1-3)Gal(b1-4)GlcNAc(b1-3)Gal(b1-4)GlcNAc(b1-2)Man(a1-3)[Gal(b1-4)GlcNAc(b1-3)Gal(b1-4)GlcNAc(b1-3)Gal(b1-4)GlcNAc(b1-3)Gal(b1-4)GlcNAc(b1-2)Man(a1-6)]Man(b1-4)GlcNAc(b1-4)[Fuc(a1-6)]GlcNAc
Summary of the method: as §1

[27] = molecular target: Gal(b1-4)GlcNAc(b1-3)Gal(b1-4)GlcNAc(b1-3)Gal(b1-4)GlcNAc(b1-3)Gal(b1-4)GlcNAc(b1-2)[Gal(b1-4)GlcNAc(b1-3)Gal(b1-4)GlcNAc(b1-3)Gal(b1-4)GlcNAc(b1-3)Gal(b1-4)GlcNAc(b1-6)]Man(a1-6)[Gal(b1-4)GlcNAc(b1-3)Gal(b1-4)GlcNAc(b1-3)Gal(b1-4)GlcNAc(b1-3)Gal(b1-4)GlcNAc(b1-2)Man(a1-3)]Man(b1-4)GlcNAc(b1-4)[Fuc(a1-6)]GlcNAc
Summary of the method: as §1

[28] = molecular target: Gal(b1-4)GlcNAc(b1-3)Gal(b1-4)GlcNAc(b1-3)Gal(b1-4)GlcNAc(b1-3)Gal(b1-4)GlcNAc(b1-3)Gal(b1-4)GlcNAc(b1-3)Gal(b1-4)GlcNAc(b1-2)Man(a1-3)[Gal(b1-4)GlcNAc(b1-3)Gal(b1-4)GlcNAc(b1-3)Gal(b1-4)GlcNAc(b1-3)Gal(b1-4)GlcNAc(b1-3)Gal(b1-4)GlcNAc(b1-3)Gal(b1-4)GlcNAc(b1-2)Man(a1-6)]Man(b1-4)GlcNAc(b1-4)GlcNAc
Summary of the method: as §1

B1: MtEccB1 (Mycobacterium tuberculosis H37Rv), O69734 (protein)
chain: MGLRLTTKVQVSGWRFLLRRLEHAIVRRDTRMFDDPLQFYSRSIALGIVVAVLILAGAALLAYFKPQGKLGGTSLFTDRATNQLYVLLSGQLHPVYNLTSARLVLGNPANPATVKSSELSKLPMGQTVGIPGAPYATPVSAGSTSIWTLCDTVARADSTSPVVQTAVIAMPLEIDASIDPLQSHEAVLVSYQGETWIVTTKGRHAIDLTDRALTSSMGIPVTARPTPISEGMFNALPDMGPWQLPPIPAAGAPNSLGLPDDLVIGSVFQIHTDKGPQYYVVLPDGIAQVNATTAAALRATQAHGLVAPPAMVPSLVVRIAERVYPSPLPDEPLKIVSRPQDPALCWSWQRSAGDQSPQSTVLSGRHLPISPSAMNMGIKQIHGTATVYLDGGKFVALQSPDPRYTESMYYIDPQGVRYGVPNAETAKSLGLSSPQNAPWEIVRLLVDGPVLSKDAALLEHDTLPADPSPRKVPAGASGAP
glycan array binding signal (z-score) [1]: -0.548
glycan array binding signal (z-score) [2]: -0.199
glycan array binding signal (z-score) [3]: -0.809
glycan array binding signal (z-score) [4]: 0.379
glycan array binding signal (z-score) [5]: -0.471
glycan array binding signal (z-score) [6]: -1.08
glycan array binding signal (z-score) [7]: -0.459
glycan array binding signal (z-score) [8]: 0.901
glycan array binding signal (z-score) [9]: -1.03
glycan array binding signal (z-score) [10]: -0.767
glycan array binding signal (z-score) [11]: -1.29
glycan array binding signal (z-score) [12]: -0.707
glycan array binding signal (z-score) [13]: -0.407
glycan array binding signal (z-score) [14]: 0.359
glycan array binding signal (z-score) [15]: 0.485
glycan array binding signal (z-score) [16]: -0.784
glycan array binding signal (z-score) [17]: 2.58
glycan array binding signal (z-score) [18]: 0.213
glycan array binding signal (z-score) [19]: 1.6
glycan array binding signal (z-score) [20]: -1.33
glycan array binding signal (z-score) [21]: 2.86
glycan array binding signal (z-score) [22]: -0.552
glycan array binding signal (z-score) [23]: 2.86
glycan array binding signal (z-score) [24]: 2.06
glycan array binding signal (z-score) [25]: 0.867
glycan array binding signal (z-score) [26]: 1.01
glycan array binding signal (z-score) [27]: 1.93
glycan array binding signal (z-score) [28]: 2.86
